Laboratory results as given in PubChem BioAssay (NCATS).
Results filed as inconclusive are left out. The source made the active and inactive calls. Calls come from the whole dose curve; as a rule, active = well fitted curve in the direction sought with a large enough effect; inconclusive = small, poorly fitted or top-dose-only effect, or another doubt; inactive = no such curve, though single readings can be large; an effect the other way counts as inactive or inconclusive.

How the values were obtained:
HACAT = test: qHTS assay to identify novel small-molecules to repurpose for Merkel cell carcinoma treatment (AID 1296009); settings: MCC and control cell lines, CellTiter-Glo viability, 72 h; at 44.8 µM (top of the series) unless noted; note: nearly all actives have a fitted effect of over 60% in size
Summary of the method: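 qHTS format: cells treated with library compounds in DMSO across 8 (NPC) or 11 (MIPE) concentrations. Readout after 72 hr at 37 degree celsius was CellTiter-Glo luminescence.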

C33A = test: Primary qHTS to identify gynecologic anti-cancer compounds using libraries of approved drugs and bioactive compounds (AID 1345084); settings: Gynecologic cancer cell panel viability, ATPlite luminescence, 48 h; series mostly up to 57.5 µM; note: % is set by controls: 0 for no effect and ±100 for the full control effect; nearly all actives have a fitted effect of over 55% in size
Summary of the method: (§1)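 Cytotoxicity screen measuring ATP content by luciferase luminescence. Each compound is applied at five concentrations for 48 h at 37 C with 5% CO2.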

CAOV3 = test: as above; settings: Gynecologic cancer cell panel viability, ATPlite luminescence, 48 h; series mostly up to 57.5 µM
Summary of the method: as §1

CASKI = test: as above; settings: Gynecologic cancer cell panel viability, ATPlite luminescence, 48 h; series mostly up to 57.5 µM
Summary of the method: as §1

Es-2 = test: as above; settings: Gynecologic cancer cell panel viability, ATPlite luminescence, 48 h; series mostly up to 57.5 µM
Summary of the method: as §1

HeLa = test: as above; settings: Gynecologic cancer cell panel viability, ATPlite luminescence, 48 h; series mostly up to 57.5 µM
Summary of the method: as §1

Hek293T = test: as above; settings: Gynecologic cancer cell panel viability, ATPlite luminescence, 48 h, control line for the selectivity index; series mostly up to 57.5 µM
Summary of the method: as §1

JEG-3 = test: as above; settings: Gynecologic cancer cell panel viability, ATPlite luminescence, 48 h; series mostly up to 57.5 µM
Summary of the method: as §1

CC(=O)O[C@H]1C[C@@]2(C)[C@@H](CC[C@H]3[C@@]4(C)C=CC(=O)[C@@H](C)[C@@H]4[C@H](OC(C)=O)C(=O)[C@@]32C)/C1=C(\CCC=C(C)C)C(=O)O
inactive: outcome (HACAT) inactive [at 17.4 µM] | Potency (C33A) | Potency (CAOV3) | outcome (CASKI) | Potency (Es-2) | Potency (HeLa) | Potency (Hek293T) | Potency (JEG-3)

C[C@]12CC[C@@H]3c4ccc(O)cc4CC[C@H]3[C@@H]1C[C@@H](O[C@@H]1O[C@H](C(=O)O)[C@@H](O)[C@H](O)[C@H]1O)[C@@H]2O
inactive: outcome (HACAT) | Potency (C33A) | Potency (CAOV3) | outcome (CASKI) | Potency (Es-2) | Potency (HeLa) | Potency (Hek293T) | Potency (JEG-3)

COc1cc(C(O)C2COC(c3ccc(OC4OC(CO)C(O)C(O)C4O)c(OC)c3)C2CO)ccc1O (stereo not drawn)
inactive: outcome (HACAT) inactive [at 17.4 µM] | Potency (C33A) | Potency (CAOV3) | outcome (CASKI) | Potency (Es-2) | Potency (HeLa) | Potency (Hek293T) | Potency (JEG-3)

C[C@H]1CC[C@@]2(OC1)O[C@H]1CC3C4CC[C@H]5C[C@@H](O)CC[C@]5(C)C4CC(=O)[C@]3(C)[C@H]1[C@@H]2C (stereo partly drawn)
inactive: outcome (HACAT) inactive [at 17.4 µM] | Potency (C33A) | Potency (CAOV3) | outcome (CASKI) | Potency (Es-2) | Potency (HeLa) | Potency (Hek293T) | Potency (JEG-3)

COC(=O)C(CC1(O)c2ccccc2N2C(=O)C(C)(C)N(O)C21)n1cnc2ccccc2c1=O (stereo not drawn)
inactive: outcome (HACAT) inactive [at 17.4 µM] | Potency (C33A) | Potency (CAOV3) | outcome (CASKI) | Potency (Es-2) | Potency (HeLa) | Potency (Hek293T) | Potency (JEG-3)

C=CCC/C=C/C#CCCCCCCCC[C@H]1C(=O)O[C@H](C)[C@@H]1O
inactive: outcome (HACAT) | Potency (C33A) | Potency (CAOV3) | outcome (CASKI) | Potency (Es-2) | Potency (HeLa) | Potency (Hek293T) | Potency (JEG-3)

COC(=O)C1=CO[C@@H](O[C@@H]2O[C@H](CO)[C@@H](O)[C@H](O)[C@H]2O)[C@@H]2[C@@H](CO)[C@@H](O)C(O)[C@H]12 (stereo partly drawn)
inactive: outcome (HACAT) inactive [at 17.4 µM] | Potency (C33A) | Potency (CAOV3) | outcome (CASKI) | Potency (Es-2) | Potency (HeLa) | Potency (Hek293T) | Potency (JEG-3)

C/C=C/C=C/C(O)=C1/C(=O)[C@]2(C)C(=O)[C@@](C)(O)[C@H]1[C@H]([C@@]1(C)OC(=O)C(C)=C1O)[C@H]2C(=O)CC/C=C/C
inactive: outcome (HACAT) inactive [at 17.4 µM] | Potency (C33A) | Potency (CAOV3) | outcome (CASKI) | Potency (Es-2) | Potency (HeLa) | Potency (Hek293T) | Potency (JEG-3)

CC1(C)CC[C@]2(C(=O)O)CC[C@]3(C)C(=CCC4[C@@]5(C)C[C@@H](O)[C@H](O)[C@@](C)(CO)C5[C@H](O)C[C@]43C)[C@@H]2C1 (stereo partly drawn)
inactive: outcome (HACAT) inactive [at 17.4 µM] | Potency (C33A) | Potency (CAOV3) | outcome (CASKI) | Potency (Es-2) | Potency (HeLa) | Potency (Hek293T) | Potency (JEG-3)

CN1CCN(C2=Nc3ccccc3Nc3ccc(O)cc32)CC1
inactive: outcome (HACAT) | Potency (C33A) | Potency (CAOV3) | outcome (CASKI) | Potency (Es-2) | Potency (HeLa) | Potency (Hek293T) | Potency (JEG-3)

CC1(C)CC[C@]2(C(=O)O)CC[C@]3(C)C(=CCC4[C@@]5(C)C[C@@H](O)[C@H](O)[C@@](C)(CO)C5CC[C@]43C)C2C1 (stereo partly drawn)
inactive: outcome (HACAT) inactive [at 17.4 µM] | Potency (C33A) | Potency (CAOV3) | outcome (CASKI) | Potency (Es-2) | Potency (HeLa) | Potency (Hek293T) | Potency (JEG-3)

Cc1ncc(NC(=O)c2ccc(CN3CCN(C)CC3)c(C(F)(F)F)c2)cc1Nc1nccc(-c2cccnc2)n1
inactive: outcome (HACAT) | Potency (C33A) | Potency (CAOV3) | outcome (CASKI) | Potency (Es-2) | Potency (HeLa) | Potency (Hek293T) | Potency (JEG-3)

C[C@@H]1O[C@@H](O[C@H]2[C@@H]3C=CO[C@@H](O[C@@H]4O[C@H](CO)[C@@H](O)[C@H](O)[C@H]4O)[C@@H]3[C@@]3(CO)O[C@@H]23)[C@H](O)[C@H](O)[C@H]1OC(=O)/C=C/c1ccc(O)cc1
inactive: outcome (HACAT) inactive [at 17.4 µM] | Potency (C33A) | Potency (CAOV3) | outcome (CASKI) | Potency (Es-2) | Potency (HeLa) | Potency (Hek293T) | Potency (JEG-3)

Cc1cc(OCCN2CCOCC2)nn1-c1ccc2ccccc2c1
inactive: outcome (HACAT) | Potency (C33A) | Potency (CAOV3) | outcome (CASKI) | Potency (Es-2) | Potency (HeLa) | Potency (Hek293T) | Potency (JEG-3)

CCCCC(=O)N1c2ccccc2NC2=C(C(=O)CCC2)C1c1ccccc1Cl (stereo not drawn)
inactive: outcome (HACAT) | Potency (C33A) | Potency (CAOV3) | outcome (CASKI) | Potency (Es-2) | Potency (HeLa) | Potency (Hek293T) | Potency (JEG-3)

Cc1[nH]c2ccccc2c1CC(=O)N[C@@H](Cc1ccccc1)C(=O)N(C)c1ccccc1
inactive: outcome (HACAT) | Potency (C33A) | Potency (CAOV3) | outcome (CASKI) | Potency (Es-2) | Potency (HeLa) | Potency (Hek293T) | Potency (JEG-3)

COC(=O)C1=COC(OC2OC(CO)C(O)C(O)C2O)C2C(C)C(OC(=O)/C=C/c3ccc(O)cc3)C(O)C12 (stereo not drawn)
inactive: outcome (HACAT) inactive [at 17.4 µM] | Potency (C33A) | Potency (CAOV3) | outcome (CASKI) | Potency (Es-2) | Potency (HeLa) | Potency (Hek293T) | Potency (JEG-3)

CC1(C)C(=O)N2c3ccccc3C(O)(CC(C(=O)O)n3cnc4ccccc4c3=O)C2N1O (stereo not drawn)
inactive: outcome (HACAT) inactive [at 17.4 µM] | Potency (C33A) | Potency (CAOV3) | outcome (CASKI) | Potency (Es-2) | Potency (HeLa) | Potency (Hek293T) | Potency (JEG-3)

O=C(O)c1ccncc1Nc1nn(CCN2CCC(F)(F)CC2)c2ccc(F)cc12
inactive: outcome (HACAT) | Potency (C33A) | Potency (CAOV3) | outcome (CASKI) | Potency (Es-2) | Potency (HeLa) | Potency (Hek293T) | Potency (JEG-3)

C=C(CCO[C@@H]1O[C@H](CO)[C@@H](O)[C@H](O)[C@H]1O)C(=O)O
inactive: outcome (HACAT) | Potency (C33A) | Potency (CAOV3) | outcome (CASKI) | Potency (Es-2) | Potency (HeLa) | Potency (Hek293T) | Potency (JEG-3)

C/C(=C\CC[C@H](CO)[C@@H]1CC[C@]2(C)C3=C(CC[C@@]12C)[C@@]1(C)CCC(=O)C(C)(C)C1CC3)C(=O)O (stereo partly drawn)
inactive: outcome (HACAT) inactive [at 17.4 µM] | Potency (C33A) | Potency (CAOV3) | outcome (CASKI) | Potency (Es-2) | Potency (HeLa) | Potency (Hek293T) | Potency (JEG-3)

C=CCc1cc(OC)c(OC(C)C(O)c2ccc(O)c(OC)c2)c(OC)c1 (stereo not drawn)
inactive: outcome (HACAT) | Potency (C33A) | Potency (CAOV3) | outcome (CASKI) | Potency (Es-2) | Potency (HeLa) | Potency (Hek293T) | Potency (JEG-3)

COc1cccc(C(=O)NCCNc2nc3cc(C)cc(C)c3cc2C#N)c1
inactive: outcome (HACAT) | Potency (C33A) | Potency (CAOV3) | outcome (CASKI) | Potency (Es-2) | Potency (HeLa) | Potency (Hek293T) | Potency (JEG-3)

CC1=CC2=C(C)C(=O)C(C)(O)C(O)C2CO1 (stereo not drawn)
inactive: outcome (HACAT) | Potency (C33A) | Potency (CAOV3) | outcome (CASKI) | Potency (Es-2) | Potency (HeLa) | Potency (Hek293T) | Potency (JEG-3)

C[C@@H]1CC[C@]2(C(=O)O[C@@H]3O[C@H](CO[C@@H]4O[C@H](CO)[C@@H](O[C@@H]5O[C@@H](C)[C@H](O)[C@@H](O)[C@H]5O)[C@H](O)[C@H]4O)[C@@H](O)[C@H](O)[C@H]3O)CC[C@]3(C)C(=CCC4[C@@]5(C)C[C@@H](O)[C@H](O)[C@@](C)(CO)C5CC[C@]43C)C2[C@H]1C (stereo partly drawn)
inactive: outcome (HACAT) inactive [at 9.27 µM] | activity change, negative = cytotoxicity (C33A) -0.2% [at 11.6 µM] | activity change, negative = cytotoxicity (CAOV3) -4.15% [at 11.6 µM] | activity change, negative = cytotoxicity (CASKI) 20.3% [at 11.6 µM] | activity change, negative = cytotoxicity (Es-2) -3.91% [at 11.6 µM] | activity change, negative = cytotoxicity (HeLa) 11% [at 11.6 µM] | activity change, negative = cytotoxicity (Hek293T) -0.706% [at 11.6 µM] | activity change, negative = cytotoxicity (JEG-3) 0.915% [at 11.6 µM]

COc1ccc(/C=C/C(=O)O[C@@H]2[C@@H](O)[C@@H](O)[C@H](O[C@H]3[C@@H]4C=CO[C@@H](O[C@@H]5O[C@H](CO)[C@@H](O)[C@H](O)[C@H]5O)[C@@H]4[C@@]4(CO)O[C@@H]34)O[C@H]2C)cc1
inactive: outcome (HACAT) inactive [at 17.4 µM] | Potency (C33A) | Potency (CAOV3) | outcome (CASKI) | Potency (Es-2) | Potency (HeLa) | Potency (Hek293T) | Potency (JEG-3)
